# Experimental data taken from ChEMBL document CHEMBL3988442, “University of Dundee, Small-Polar-MMV Screening Library” (2021).
# Target: T1, Aspartate--tRNA(Asp/Asn) ligase (Mycobacterium tuberculosis (strain ATCC 25618 / H37Rv)) (UniProt P9WFW3)
# T1 sequence (whole entry): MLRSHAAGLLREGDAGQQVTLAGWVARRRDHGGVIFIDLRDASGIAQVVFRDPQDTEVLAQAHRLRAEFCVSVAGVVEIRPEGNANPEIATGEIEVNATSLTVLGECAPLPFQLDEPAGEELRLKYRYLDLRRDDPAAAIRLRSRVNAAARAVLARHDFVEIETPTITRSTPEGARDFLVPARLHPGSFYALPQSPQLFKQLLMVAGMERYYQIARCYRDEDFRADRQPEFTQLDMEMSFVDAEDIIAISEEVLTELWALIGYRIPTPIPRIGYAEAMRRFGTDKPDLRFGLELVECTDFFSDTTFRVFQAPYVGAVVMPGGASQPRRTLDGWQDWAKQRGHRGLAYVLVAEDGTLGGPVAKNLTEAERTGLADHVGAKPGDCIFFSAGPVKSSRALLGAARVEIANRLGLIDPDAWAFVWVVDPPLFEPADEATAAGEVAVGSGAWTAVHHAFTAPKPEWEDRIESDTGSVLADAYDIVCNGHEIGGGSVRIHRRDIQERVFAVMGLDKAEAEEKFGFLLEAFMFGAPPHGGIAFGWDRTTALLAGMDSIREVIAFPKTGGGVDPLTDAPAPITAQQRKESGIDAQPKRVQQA
# Experiment: Assay for Asp RNA synthetase-1 from Mycobacterium tuberculosis
# Type: functional
# Parameters: scale not given: in the data most compounds retested in dose-response had high values
# Conditions: 30 µM
row,Compound,Percent Effect [%]
1,COCCc1noc(CNC2CCc3nc(C(C)C)nn3C2)n1 (stereo not given),3.49
2,CC(NC(=O)NCCCn1cccn1)c1ccc2c(c1)NC(=O)CO2 (stereo not given),-5.91
3,Fc1ccc(CN2CCO[C@H]3[C@H](OCC4CC4)CC[C@@H]32)cc1,-1.08
4,CCc1nnc2n1CCN(C(=O)c1csc(-c3cnn(C)c3)n1)C2,0.836
5,CC(C)c1nnc2ccc(N3CCC(C(=O)Nc4nccs4)CC3)nn12,-2.93
6,CCn1nc(CC(C)C)cc1C(=O)NCCCOC,-0.668
7,COCCNc1nc2c(c(NCc3ccncc3)n1)CCNCC2,2.58
8,CNC(=O)c1ccc(C2CN(C(=O)COC)CCO2)nc1 (stereo not given),5.69
9,CO[C@@H]1CC[C@H]2[C@H]1OCCN2C(=O)C1=CCCC1,3.45
10,CC1CCN(C(=O)CN(Cc2ccco2)C2CC2)CC1,0.548
11,O=C(c1ccco1)N1CCC2(CCC(=O)N2Cc2cccc(F)c2)CC1,1.32
12,Cc1ccc2c(ccn2CCC(=O)NC[C@@H]2CCCN3CCCC[C@H]23)c1,-0.958
13,O[C@H]1[C@H](n2cc(-c3ccccc3)nn2)c2ccccc2C12CCNCC2,6.77
14,O=C(CN1CCOC(Cn2cccn2)C1)NCc1cccs1 (stereo not given),-1.46
15,CC(C)NC(=O)CS(=O)(=O)Cc1cc(Cl)c2c(c1)OCCO2,-0.2
16,CC(C)c1noc(CN(Cc2cccs2)C2CC2)n1,-0.416
17,CN(C)C(=O)CO[C@@H]1CC[C@H]2[C@H]1OCCN2C(=O)C1CCOCC1,-1.59
18,COCCc1noc(CN2CCCCC2Cn2cc(C)cn2)n1 (stereo not given),-2.46
19,Cc1nn(C)c(C)c1CC(=O)N1CCC(N(C)c2cccnn2)CC1,-4.15
20,O=C(CS(=O)(=O)CC1CCCCC1)NC1CCCCNC1=O (stereo not given),-4.37

row,Compound,Percent Effect [%]
1,CCN1CCN(c2ccc(CNC(=O)c3ccc(Cl)o3)cn2)CC1,-3.07
2,CN(Cc1ccc(Cl)c(Cl)c1)C(=O)CNC(N)=O,0.719
3,Cc1ccc(SCC(=O)NS(=O)(=O)c2ccc3c(c2)OCCO3)cc1,3.3
4,CC(C)c1nn(C)c(N(C)C)c1CNCc1cccc(CN(C)C)c1,2.36
5,CNc1nc(CNC(=O)Nc2cccc(F)c2C)cs1,-2.59
6,N#Cc1ncn(CC(=O)Nc2cc(Cl)ccc2F)n1,9.55
7,Cc1ccc(CC(=O)N2CCCC(c3cc(C)[nH]n3)C2)cn1 (stereo not given),-0.962
8,COc1c(C(=O)NCc2cccnc2)nnn1Cc1ccc(C)cc1,-4.7
9,CC(C)(C)c1nnc(CN2CCCC2c2noc(C3CC3)n2)o1 (stereo not given),0.758
10,COCc1cnc2n1CCN(Cc1cccnc1)C2C (stereo not given),4.46
11,CC(=O)N1[C@H](Cn2cncn2)C[C@@H]2CN(c3ccc(C)nn3)CC[C@@H]21,-1.81
12,O=C1CC(c2ccccc2F)c2c(n3ccsc3nc2=O)N1 (stereo not given),1.48
13,CCC(=O)Nc1nnc(CCOc2cccc(OC)c2)s1,-4.27
14,Cc1cccc(N2CCN(C(=O)CN3CCN(CCO)CC3)CC2)c1,1.98
15,CN1CC(=O)N(c2cnn(C)c2)CC12CCN(Cc1ccccc1)C2 (stereo not given),-0.707
16,CCCC1CCCN(Cc2csc(-c3cnn(C)c3)n2)CC1 (stereo not given),-1.75
17,O=C(CCc1cc(O)no1)N1CCCC(COc2ccc(F)cc2)C1 (stereo not given),-2.45
18,O=C(c1ccc2c(c1)COC2)N1CCC(Nc2cccnn2)CC1,-1.3
19,CSCC[C@H](N)C(=O)NCc1cc2n(n1)CCCN(C(=O)C1CCC1)C2,-3.26
20,Cc1ccc(CN2CC[C@H]3C[C@@H](c4nc(C5CC5)cs4)O[C@@H]3C2)o1,11.7
